Shown is part of a subset that was picked to be rich in hits.
Tg IFNy HTS: T. gondii growth inhibition under IFN-gamma; Toxoplasma gondii growth in IFN-gamma-treated host cells; active compounds read low; 3.8% of 69,000 active; activity change, negative = inhibition, % (concentration not given with the values); AID 1259416; in the data active = activity change below about -70%, passing the limit was not always enough;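 also: host cells are HeLa cells infected with Toxoplasma gondii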
Of the large screens only hits and unclear results are named; the others gave an inactive call; ! = not active in a repeat.

COC(=O)Nc1nc2ccc(S(=O)c3ccccc3)cc2[nH]1 (configuration not stated)	Tg IFNy HTS -75!
COCCNC(=O)c1nc(Nc2cccc(C)c2)c2ccccc2n1	none
O=C(CSc1cccc2cccnc12)OCC(=O)c1ccccc1	Tg IFNy HTS -89
COc1ccccc1NC(=O)c1nnn(Cc2nc(-c3ccccc3)oc2C)c1C	none
CCc1cccc(NC(=O)Cn2ncc3c(N4CCN(c5ccccn5)CC4)ncnc32)c1	none
Oc1c(Cl)cc(Cl)cc1Sc1cc(Cl)cc(Cl)c1O	Tg IFNy HTS -84!
Nc1nc(-c2ccncc2)ncc1S(=O)(=O)c1ccc(C(F)(F)F)cn1	none
CN1C(=O)c2cc(NC(=O)Cc3cccs3)ccc2OC[C@@H]2O[C@H](CC(=O)NCC3CCCCC3)CC[C@H]21	none
CCNC(=O)c1nc(Nc2ccccc2)c2ccccc2n1	none
Cc1ccsc1-c1nc(CN2CCN(S(N)(=O)=O)CC2)c(C)o1	none
O=C1N(Cc2ccccn2)C(=O)C2(CCN(Cc3ccc4c(c3)OCO4)CC2)N1CCc1ccccc1	none
COc1ccc(Cl)cc1NC(=O)c1nc(Nc2ccccc2)c2ccccc2n1	none
Cc1cc(C(=O)N2CCC3OCCN(CCN(C)C)C3CC2)c(C)o1 (configuration not stated)	none
Cc1nn(CC(=O)O)c2c1C(c1sc3ccccc3c1C)CC(=O)N2 (configuration not stated)	none
Cc1cccc(NC(=O)CN2C(=O)CCc3cc(S(=O)(=O)N4CCCCC4C)ccc32)c1C (configuration not stated)	none
Cc1ccc2[nH]c3c(=O)n(CCc4cnc[nH]4)cnc3c2c1	none
COc1ccc(C2CC(=O)Nc3c2c(C)nn3-c2ccc(C)cc2)cn1 (configuration not stated)	none
Cc1noc(C)c1C1CCCN1C(=O)Cc1cnc2c(C)cccn12 (configuration not stated)	none
Cc1nc(-c2ccc3c(c2)OCO3)cc(C(C)C)n1	Tg IFNy HTS -72
CCOC(=O)c1[nH]ncc1CN1CCCN(c2cccc(OC)c2)CC1	none
COc1cc(Cl)cc(CN(C)C(C)C(=O)N(C)C)c1OC (configuration not stated)	none
COc1ccc(-c2ccc3ncc4c(c3c2)n(-c2ccc(N3CCNCC3)c(C(F)(F)F)c2)c(=O)n4C)cn1	Tg IFNy HTS -90
CS(=O)(=O)N1CCC2(CC1)CN(c1ncccn1)Cc1ccccc12	none
Cc1ccc(-c2nc(Cn3nnc(C(=O)NC4CCCCC4)c3C)c(C)o2)cc1	none
Nc1ccc(Oc2cc(C(F)(F)F)cc(C(F)(F)F)c2)cc1	none
Cc1oc(-c2ccc(NC(=O)c3cccc(N(C)C)c3)cc2)nc1Cn1cccn1	Tg IFNy HTS -86
COc1ccc(/C=C/c2nn3c(-c4ccc(OC)c(OC)c4)nnc3s2)cc1	Tg IFNy HTS -100.9
CC1(C(=O)NCc2ccc(F)cc2F)CCN(C(=O)c2ccccc2)CC1	none
Cc1cccc2ncc(C(=O)N[C@H]3C[C@H]4CN(C)CCN4C3)c(=O)n12	none
CN(C)C1CCN(Cc2ccc(C(=O)Nc3ccc4c(cnn4C)c3)cc2)C1 (configuration not stated)	none
Cc1c(C)c(C)c2[nH]c(-c3ccc4c(c3)OCO4)nc2c1C	Tg IFNy HTS -95
COc1ccc2c3c(n(C)c2c1)[C@@H](CO)N(Cc1cccnc1)CC31CN(C(=O)c2cccnc2)C1	none
Cc1onc(-c2c(Cl)cccc2Cl)c1C(=O)N(C(C)C)C(C)C	none
CC1CCN(S(=O)(=O)c2ccc3c(c2)CCC(=O)N3CC(=O)Nc2ccc(F)c(F)c2)CC1	none
Fc1ccccc1Cc1noc(CN2CCC(C3CCCCC3)C2)n1 (configuration not stated)	none
CCOCC12CCCOC1CCN(C(=O)c1ccncc1)C2 (configuration not stated)	none
COc1ccc(CC2(CO)CCN(c3ncnc4c3CCC4)CC2)cc1	none
COCC1CN(C(=O)Cc2ccccn2)Cc2c1cnn2C (configuration not stated)	none
CC(C)Cc1cc(CNC(=O)c2cn3c(n2)CNCC3)no1	none
Cc1nc(-c2ccc(Cl)cc2)cs1	none
Cc1oc(-c2ccc(C(C)C)cc2)nc1Cn1cnc2nc3c(cc2c1=O)CCCC3	none
CCCC(NC(=O)C(C)(C)NC(=O)c1cccs1)c1cccs1 (configuration not stated)	none
Cc1cc(OCc2nc3ccccc3[nH]2)ccc1C(C)C	Tg IFNy HTS -86.6
CCOc1ccc(-c2noc(-c3c(O)c4cc(Cl)ccc4[nH]c3=O)n2)cc1	none
CCOc1ccc(C2CC(=O)c3c([nH]c(C(=O)OCCSC)c3C)C2)cc1 (configuration not stated)	none
COc1cccc(-c2nc(Cn3nnc(C(=O)Nc4ccccc4)c3C)c(C)o2)c1OC	none
COCC1(NC(=O)CCc2ccccc2C)CCCC1	none
CCc1ccc(NC(=O)NCC(c2cccnc2)c2cn(C)c3ccccc23)cc1 (configuration not stated)	none
Cc1ccc(F)c(CN2C[C@@H](C(=O)O)C[C@@H](C(=O)NC3CC3)C2)c1Cl	none
CCCCCCCCc1ccc(-c2ccc(C(=O)O)cc2)cc1	none
Cc1ccc(C(=O)Nc2ccc(CN3CCN(C)CC3)c(C(F)(F)F)c2)cc1C#Cc1cnc2cccnn12	Tg IFNy HTS -78.6
C=CCN(Cc1cccnc1)C(=O)c1nc2ccccc2s1	none
NC(=S)N/N=C/c1ncccc1N	Tg IFNy HTS -80
CN1C(=O)c2cc(NC(=O)NCc3ccccc3)ccc2OC[C@H]2O[C@H](CC(=O)NCC3CCCCC3)CC[C@@H]21	none
CCC1CN(C(=O)c2ccc(-c3cccc4c3OCC4)nc2)CCN1C(C)C (configuration not stated)	none
CC(C#N)(Nc1ccccc1)c1cccnc1 (configuration not stated)	none
CNC(=O)c1ccc2cc([C@]3(O)CCn4cncc43)ccc2c1	none
CCn1c(=O)c(C(=O)Nc2cccc(C)n2)c(O)c2ccccc21	none
C[C@@H]1CN([C@@H](C)CO)C(=O)c2cccc(NS(C)(=O)=O)c2O[C@@H]1CN(C)Cc1ccc(-c2ccccc2)cc1	none
Cc1ccc(S(=O)(=O)Nc2ccc3c(c2)CCC(=O)N3CC(C)C)c(C)c1	Tg IFNy HTS -86
COC(=O)Nc1nc2ccc(SC(C)C)cc2[nH]1	none
Cc1nc(-c2ccccc2)sc1C(=O)N1CCCc2ccccc21	none
Cc1cc(C)n(CC2(CNC(=O)CN3CCCN(C)CC3)CC2)n1	none
Cc1nc(C2CCNCC2)sc1-c1ccncn1	none
C[C@@H](NC(=O)C[C@H]1CC[C@@H]2[C@@H](COc3ccc(NS(=O)(=O)c4ccc(Cl)cc4)cc3C(=O)N2C)O1)c1ccccc1	Tg IFNy HTS -89
Cc1cc2c(C)nc(N3CCC(N4CCCN(C(=O)c5ccco5)CC4)CC3)nc2cc1F	none
Clc1cccc(-c2nnc(-c3nc(NCc4ccco4)c4ccccc4n3)o2)c1	none
CCCCc1ccc(Nc2ncnc3c2cnn3-c2ccc(Cl)cc2)cc1	none
CCN1CCC2(CC1)OC(=O)C(C)=C2C(=O)NCCc1ccccc1	none
CCOc1ccc(-c2nc(CN3C(=O)C(O)(c4ccccc4)c4ccccc43)c(C)o2)cc1 (configuration not stated)	none
Cc1nc(-c2cccc(F)c2)sc1CCNC(=O)c1ccc(C(F)(F)F)cc1	Tg IFNy HTS -89.9
CC(C)CC1N=C2c3ccccc3N=C(SCc3cc(=O)n4cc(Br)ccc4n3)N2C1=O (configuration not stated)	none
Cc1oc(-c2ccc(NC(=O)c3cccc(C(F)(F)F)c3)cc2)nc1Cn1cccn1	none
O=C(N1CCCCC1)C12CC3CC(CC(C3)C1)C2	none
Nc1c2c(nc3ccccc13)CCCC2	none
CN(C)Cc1noc2c1CN(Cc1ccoc1)CC2	none
CCc1ccc(S(=O)(=O)N2CCC3(CC2)Nc2cc(C)ccc2-n2cccc23)cc1	none
Cc1ccc(C)c(-c2coc(-c3ccc(NC(=O)Nc4ccccc4F)cc3)n2)c1	none
Cc1ccc(CN2CCN(Cc3cnc(C)[nH]3)CC2=O)cc1	none
CC(=O)N1CC2(CCN(C(=O)c3cccn3C)CC2)CC1C(=O)O (configuration not stated)	none
FC(F)(F)c1ccc(C2=NCCO2)cc1	none

High-throughput results (PubChem)
